# The sample as a whole holds a higher share of the strongest signals than the screen did.
# Columns and labels:
# Experiment in all cases: glycan array binding signal (z-score within array); higher = stronger binding
# Conditions in all cases: glycan notation: IUPAC condensed, linker removed
# [1] = biological target: Fuc(a1-2)[Gal(a1-3)]Gal(b1-4)GlcNAc
# How it was run: (§1)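 The Consortium for Functional Glycomics database supplied 3228 glycan arrays, of which those lacking an available protein sequence were dropped. The binding signal, a within-array Z-score, was averaged across arrays of the same protein sequence and across linkers. Negative scores can be read as non-binding.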
# [2] = biological target: Fuc(a1-2)[GalNAc(a1-4)]Gal(b1-4)GlcNAc
# How it was run: as §1
# Gal(b1-3)GalNAc = biological target: Gal(b1-3)GalNAc
# How it was run: as §1
# [3] = biological target: Gal(b1-3)GalNAc(b1-3)Gal(a1-4)Gal(b1-4)Glc
# How it was run: as §1
# [4] = biological target: Gal(b1-3)GlcNAc(b1-3)Gal(b1-4)Glc
# How it was run: as §1
# Gal(b1-4)Glc6S = biological target: Gal(b1-4)Glc6S
# How it was run: as §1
# [5] = biological target: Gal(b1-4)GlcNAc(b1-3)Gal(b1-4)Glc
# How it was run: as §1
# Gal3S(b1-4)Glc = biological target: Gal3S(b1-4)Glc
# How it was run: as §1
# Gal3S6S(b1-4)GlcNAc6S = biological target: Gal3S6S(b1-4)GlcNAc6S
# How it was run: as §1
# GalNAc(a1-3)Gal = biological target: GalNAc(a1-3)Gal
# How it was run: as §1
# Glc(a1-6)Glc(a1-6)Glc = biological target: Glc(a1-6)Glc(a1-6)Glc
# How it was run: as §1
# [6] = biological target: GlcNAc(b1-2)Gal(b1-3)GalNAc
# How it was run: as §1
# [7] = biological target: Man(a1-2)Man(a1-2)Man(a1-6)[Man(a1-3)]Man
# How it was run: as §1
# [8] = biological target: Man(a1-2)Man(a1-3)[Man(a1-2)Man(a1-6)]Man(a1-6)[Man(a1-2)Man(a1-2)Man(a1-3)]Man(b1-4)GlcNAc(b1-4)GlcNAc
# How it was run: as §1
# Man(a1-3)[Man(a1-6)]Man = biological target: Man(a1-3)[Man(a1-6)]Man
# How it was run: as §1
# [9] = biological target: Neu5Ac(a2-3)Gal(b1-3)GlcNAc
# How it was run: as §1
# Neu5Ac(a2-3)Gal(b1-4)Glc = biological target: Neu5Ac(a2-3)Gal(b1-4)Glc
# How it was run: as §1
# [10] = biological target: Neu5Ac(a2-3)Gal(b1-4)GlcNAc6S
# How it was run: as §1
# [11] = biological target: Neu5Ac(a2-6)Gal(b1-4)GlcNAc(b1-3)Gal(b1-4)GlcNAc
# How it was run: as §1
# Neu5Ac(a2-6)GalNAc = biological target: Neu5Ac(a2-6)GalNAc
# How it was run: as §1
binder,measurement,setting,value
"DCAL1 (Homo sapiens), Q8IZS7 (protein) MVSNFFHVIQVFEKSATLISKTEHIGFVIYSWRKSTTHLGSRRKFAISIYLSEVSLQKYDCPFSGTSFVVFSLFLICAMAGDVVYADIKTVRTSPLELAFPLQRSVSFNFSTVHKSCPAKDWKVHKGKCYWIAETKKSWNKSQNDCAINNSYLMVIQDITAMVRFNI",glycan array binding signal (z-score),[1],-0.172
same,glycan array binding signal (z-score),[2],-0.139
same,glycan array binding signal (z-score),Gal(b1-3)GalNAc,-0.214
same,glycan array binding signal (z-score),[3],-0.25
same,glycan array binding signal (z-score),[4],-0.181
same,glycan array binding signal (z-score),Gal(b1-4)Glc6S,-0.212
same,glycan array binding signal (z-score),[5],1.75
same,glycan array binding signal (z-score),Gal3S(b1-4)Glc,-0.249
same,glycan array binding signal (z-score),Gal3S6S(b1-4)GlcNAc6S,1.34
same,glycan array binding signal (z-score),GalNAc(a1-3)Gal,-0.202
same,glycan array binding signal (z-score),Glc(a1-6)Glc(a1-6)Glc,-0.234
same,glycan array binding signal (z-score),[6],-0.121
same,glycan array binding signal (z-score),[7],-0.251
same,glycan array binding signal (z-score),[8],5.03
same,glycan array binding signal (z-score),Man(a1-3)[Man(a1-6)]Man,-0.223
same,glycan array binding signal (z-score),[9],-0.253
same,glycan array binding signal (z-score),Neu5Ac(a2-3)Gal(b1-4)Glc,-0.211
same,glycan array binding signal (z-score),[10],-0.184
same,glycan array binding signal (z-score),[11],-0.203
same,glycan array binding signal (z-score),Neu5Ac(a2-6)GalNAc,0.533

# From the supplement of paper PMC8728848
